Laboratory results taken from the supplement of paper PMC4894684.
Counter-ions that a name gives are not always drawn. ± gives the standard deviation of the averaged measurements.

What follows are compounds tested on Toxoplasma gondii RH (in HFF) (assay: parasite growth relative to the screen mean (all compounds = 100%); higher = less inhibition of parasite growth). Conditions: 5 µM; 72 h; oxygen 21 %.
Outline: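 Library compounds (10 mM DMSO stocks) were pin-transferred to 5 µM final onto confluent human foreskin fibroblasts in 96-well plates, then infected within 2 h with RH β-Gal–GFP Toxoplasma (MOI 1:5) and grown 72 h at 21% O2. Parasite number came from a CPRG β-Gal assay against in-plate standard curves. Growth is expressed relative to the screen mean (all compounds = 100%), averaged over two screens. Uninfected host-cell viability was checked by CellTiter-Blue.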

Structure (SMILES)	parasite growth [%]
CC1=NN(c2ccccc2)C(=O)C1	133 ± 8.7
C=C1/C(=C\C=C2/CCC[C@]3(C)[C@@H]([C@H](C)/C=C/[C@@H](O)C4CC4)CC[C@@H]23)C[C@@H](O)C[C@@H]1O [Calcipotriol]	81.2 ± 8.2
COc1cc(N)c(Cl)cc1C(=O)OCCCN1CCCCC1	109 ± 2.2
CC1(C)O[C@@H]2[C@@H](CO[C@@]3(COS(N)(=O)=O)OC(C)(C)O[C@@H]23)O1 [Topiramate]	112 ± 8.3
CCCCCCC(=O)OC1CC(C)(C)NC(C)(C)C1 [TMPH hydrochloride]	123 ± 14
Cc1c(CC(C)(C)C(=O)O)n(Cc2ccc(Cl)cc2)c2ccc(F)cc12	129 ± 22
CS(=O)(=O)Nc1c(O)ccc2c1CCCC2C1=NCCN1 (stereo not drawn)	101 ± 12
c1ccc(-c2n[nH]c3c2oc2ccccc23)cc1	103 ± 32
N[C@@H](C(=O)O)c1ccc(O)c(C(=O)O)c1 [(R)-3-Carboxy-4-hydroxyphenylglycine]	148 ± 15
CCn1c(=O)n(C2=C(CO)CN(CC3CCCCCCC3)CC2)c2ccccc21	174 ± 19
CC[C@H](C)C(=O)O[C@H]1C[C@H](O)C=C2C=C[C@H](C)[C@H](CC[C@@H](O)C[C@@H](O)CC(=O)O)[C@H]21 [Pravastatin sodium salt]	127 ± 9.5
Oc1nc(-c2ccc(C(F)(F)F)cc2)nc2c1CSCC2	136 ± 21
c1ccc(CN2CCC3(CCc4ccccc43)CC2)cc1 [L-693,403 maleate]	135 ± 10
COc1cc2c(cc1OC)-c1cc3nc4ccccc4nc3n1C(C)(C)C2	< 0
CC(C)NC[C@@H](O)COc1cccc2ccccc12 [(R)-(+)-Propranolol hydrochloride]	87.15 ± 0.86
COP(=O)(OC)OC(c1ccc(Cl)cc1)P(=O)(OC)OC (stereo not drawn)	79.4 ± 28
O=c1[nH]ccc2c(S(=O)(=O)N3CCCNCC3)cccc12 [HA 1100 hydrochloride]	122 ± 10
CC1C(=O)OC2C(O)C34C5CC(C(C)(C)C)C36C(OC(=O)C6O)OC4(C(=O)O5)C12O (stereo not drawn) [Ginkgolide B]	82.1 ± 27
CSc1nc(NC2CCCC2)c([N+](=O)[O-])c(NC2CCCC2)n1	35.6 ± 32

Structure (SMILES)	parasite growth [%]
O=C(NCC1CCCCN1)c1cc(OCC(F)(F)F)ccc1OCC(F)(F)F (stereo not drawn) [Flecainide acetate]	130 ± 7.9
O=C(Cc1ccccc1)Nc1nc2ccc(Cl)cc2c2nc(-c3ccco3)nn12	121 ± 57
Oc1ccc(-c2nc(-c3ccc(F)cc3)c(-c3ccncc3)[nH]2)cc1	< 0
Cc1c(C(=O)NN2CCOCC2)nn(-c2ccc(Cl)cc2Cl)c1-c1ccc(I)cc1	88.1 ± 20
CC(C)(Sc1ccc(CCN(CCCCC2CCCCC2)C(=O)NC2CCCCC2)cc1)C(=O)O	87.9 ± 17
CC(C)Oc1ccc2c(=O)c3cc(C(=O)O)ccc3oc2c1	81.9 ± 15
Clc1cccc(Nc2nnc(-c3ccccc3)c3ccccc23)c1	143.2 ± 1.4
CCc1c2c(nc3ccc(O)cc13)-c1cc3c(c(=O)n1C2)COC(=O)[C@]3(O)CC	110.2 ± 0.25
NC(N)=NC(N)=Nc1cccc(Cl)c1 [m-Chlorophenylbiguanide hydrochloride]	133 ± 15
CCOC(=O)C1=C[C@]2(CC)CCCN3CCc4c(n1c1ccccc41)[C@@H]32 [Vinpocetine]	121 ± 10
COc1ccc(Br)cc1S(=O)(=O)NC(=O)/C=C/c1ccccc1Cc1ccc2ccccc2c1	125 ± 12
COc1cc2c(cc1C(F)(F)F)N(C(=O)Nc1cc(F)cc(-c3cccnc3)c1)CC2	29.9 ± 3.3
O=C1C(=O)N(Cc2ccc(Cl)c(Cl)c2)c2ccccc21 [Apoptosis Activator 2]	120 ± 3.4
COC(=O)[C@H](NC(=O)c1cc(-c2ccccc2)nc2ccccc12)c1ccccc1	112.7 ± 0.18
c1ccc(C(O[C@@H]2CCCN(CCc3ccc4c(c3)OCO4)C2)c2ccccc2)cc1 [Zamifenacin fumarate]	128 ± 20
O=S1(=O)c2cccc3cccc(c23)N1CCCN1CCN(c2ccc(F)cc2)CC1 [Fananserin]	130 ± 14
Cc1c(OCC(F)(F)F)ccnc1C[S+]([O-])c1nc2ccccc2[nH]1 (stereo not drawn) [Lansoprazole]	124 ± 9.3
COc1nc(C)nc(Cl)c1NC1=NCCN1 [Moxonidine hydrochloride]	108 ± 27
COC(=O)C(Cc1ccc(OCCn2c(=O)sc3cc(C(=O)c4ccccc4)ccc32)cc1)C(=O)OC	120 ± 5.3
